Laboratory results published in PubChem BioAssay AID1619 (SRMLSC, 2009).
Among all 220,000 compounds or so, about 830 (0.38%) were called active.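 Rule for the calls: active = compound inhibiting the enzyme by more than half at any dose during confirmatory dose-response retesting; inconclusive = strong single-dose inhibitors picked by rank but not retested; inactive = the rest.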 Not all results are given here. Entries with a potency or affinity are not part of this list.

Target: Leucine aminopeptidase (Plasmodium falciparum (isolate 3D7)) (UniProt Q8IL11)
Test: P. falciparum M17LAP inhibitors, primary screen, biochemical, fluorogenic H-Leu-NHMec substrate, 1536-well (AID 1619);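 note: plate controls were full reaction with DMSO carrier for no effect and no enzyme background for full effect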
Conditions: recombinant M17LAP, H-Leu-NHMec fluorogenic kinetic assay; at 30 µM; stronger effect = higher value

Sequence of Leucine aminopeptidase (Plasmodium falciparum (isolate 3D7)) (Q8IL11 whole entry, looked up): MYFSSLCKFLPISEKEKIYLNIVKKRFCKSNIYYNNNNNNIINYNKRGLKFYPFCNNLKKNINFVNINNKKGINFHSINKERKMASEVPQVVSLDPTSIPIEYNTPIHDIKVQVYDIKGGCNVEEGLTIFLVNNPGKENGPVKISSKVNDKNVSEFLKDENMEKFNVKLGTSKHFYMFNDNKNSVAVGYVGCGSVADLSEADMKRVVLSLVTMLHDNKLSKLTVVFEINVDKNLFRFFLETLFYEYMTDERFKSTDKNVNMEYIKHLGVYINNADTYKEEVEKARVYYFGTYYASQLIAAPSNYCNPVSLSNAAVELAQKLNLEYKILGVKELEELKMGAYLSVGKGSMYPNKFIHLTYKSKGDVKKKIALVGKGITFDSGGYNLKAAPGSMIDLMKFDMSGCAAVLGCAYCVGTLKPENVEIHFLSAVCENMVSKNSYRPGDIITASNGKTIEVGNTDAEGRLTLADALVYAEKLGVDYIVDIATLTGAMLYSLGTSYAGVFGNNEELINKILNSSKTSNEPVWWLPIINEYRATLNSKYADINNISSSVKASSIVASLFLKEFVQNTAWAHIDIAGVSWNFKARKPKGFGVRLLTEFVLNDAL

inhibition, inactive:
O=C(CCCN1C(=O)c2cccc3cccc(c23)C1=O)NCCN1CCOCC1 4.16%
O=C(CCc1nnc(CCCCc2ccccc2)o1)NCc1cccc(F)c1 -1.09%
CCC(C)Oc1cc(-c2ccnc(Nc3cccc(Cl)c3)n2)ccn1 (configuration not stated) 0.9%
CC(=O)Nc1ccc(S(=O)(=O)NCc2csc(-c3cccnc3)n2)cc1 5.75%
CC(=O)NS(=O)(=O)c1ccc(NC(=O)c2cc(-c3ccc(C)c(C)c3)nc3ccccc23)cc1 -0.01%
Cc1ccc(-c2cc(C(=O)Nc3ccc(S(=O)(=O)Nc4nc(C)cc(C)n4)cc3)c3ccccc3n2)cc1 -0.85%
CC(=O)NS(=O)(=O)c1ccc(NC(=O)c2cc(-c3cccs3)nc3ccccc23)cc1 16.1%
Cc1ccc(-c2cc(C(=O)Nc3ccc(S(=O)(=O)Nc4ncccn4)cc3)c3ccccc3n2)cc1 39.1%
COc1ccc2c(c1)nc(SCC(=O)c1ccc(Br)s1)n2C 43.5%
COc1ccc(C(O)P(=O)(O)CCc2ccccc2)cc1 (configuration not stated) 21.7%
CCOC(=O)CCP(=O)(O)C(O)c1ccccc1 (configuration not stated) 11.7%
O=C1OC(c2ccccc2)=C/C1=C\N1CCOCC1 8.13%
CC(C)[C@H](NC(=O)c1ccccc1)C(=O)OCC(=O)N1CCc2ccccc2C1 10.5%
COc1ccc(NC(=O)c2ccc(-n3cccn3)c([N+](=O)[O-])c2)cc1 1.4%
O=C(CCCOc1ccc(Cl)cc1Cl)n1nnc2ccccc21 69.2%
O=C(CCCOc1ccccc1)n1nnc2ccccc21 -0.57%
CN1CCN(C(=O)/C=C/c2ccc3c(c2)OCO3)CC1 6.85%
COc1ccc(-n2c(=O)c3c4c(sc3n(CC(=O)NC3CCCC3)c2=O)CCCC4)c(OC)c1 0%
COc1cc(NC(=O)Cc2cccs2)c(C(=O)O)cc1OC 4.5%
O=C(CC(Nc1ccccc1Cl)C(=O)O)c1ccccc1 (configuration not stated) 19.8%
Cc1c(Cl)cccc1NC(CC(=O)c1ccccc1)C(=O)O (configuration not stated) 49.4%
O=C(CCCN1C(=O)c2ccccc2C1=O)Nc1nncs1 0.65%
COc1cc(-c2csc(C)n2)ccc1O -9.57%
Oc1ccc(-c2nc(-c3ccc(O)c(O)c3)cs2)cc1 25.6%
Cc1cc(Cl)cc(Cl)c1OCCCCN(C)C 1.1%
Cn1c(NC(=O)/C=C/c2ccccc2)cc(=O)n(C)c1=O 9.82%
COc1ccc(/C=C/C(=O)Nc2cc(=O)n(C)c(=O)n2C)cc1 50.5%
CCCCC(CC)CNC(=O)/C=C/c1ccc(F)cc1 (configuration not stated) 9.03%
COc1ccc(S(=O)(=O)Nc2ccc3c(c2)OCCO3)cc1Cl -0.34%
O=C1CC(CSc2ccc(Cl)cc2)=NN1 7.98%
Cc1cc(SCC2=NNC(=O)C2)c(Cl)cc1Cl 3.5%
O=C(O)COc1ccc(Cl)cc1CO 20%
CCOC(=O)C1=C(C)N(C)C(C)=C(C(=O)OCC)C1c1ccc(C(=O)OC)cc1 3.78%
CC(C)NC(=O)NC(=O)COc1c(F)c(F)cc(F)c1F -8.9%
CCNC(=S)Nc1ccc2cn[nH]c2c1 14.6%
CCc1ccc(NC(=S)Nc2ccc3cn[nH]c3c2)cc1 11.2%
CC(c1ccon1)N(C)Cc1cn(C)nc1-c1cccc(Cl)c1 (configuration not stated) -1.33%
CN(C)c1ccc(/C=C2\CCC/C(=C\c3ccccc3)C2=O)cc1 5.08%
O=C1/C(=C/c2ccncc2)CCC/C1=C\c1ccncc1 -3.28%
COc1ccc(CC(=O)Nc2cc(S(=O)(=O)N3CCOCC3)ccc2N2CCOCC2)cc1 2.63%
O=C(Nc1ccc(OC(F)(F)F)cc1)Nc1cccc([N+](=O)[O-])c1 2.58%
CC(=O)Nc1ccc(CC(=O)O)cc1 -5.89%
O=C(Nc1cccc(Cl)c1)Nc1cccc(Cl)c1 1.69%
O=C(Nc1ccccc1)Nc1cccc(Cl)c1 15.7%
O=C(Nc1cccc([N+](=O)[O-])c1)Nc1cccc([N+](=O)[O-])c1 -0.88%
COc1ccc(NC(=O)Nc2ccc(CC(=O)O)cc2)cc1 2.73%
COC(=O)c1cccc(NC(=O)Nc2ccc(Cl)cc2)c1 2.56%
O=C(Nc1cccc(Cl)c1)Nc1cccc(C(=O)O)c1 -7.66%
O=C(COc1ccc(S(=O)(=O)N2CCCCC2)cc1)NC1CCCCC1 0.02%
O=C(NC(Cc1ccccc1)C(=O)O)/C(=C\c1ccccc1F)NC(=O)c1ccccc1 (configuration not stated) 32.3%
O=C(NCc1ccco1)c1ccc(F)c(S(=O)(=O)N2CCCCC2)c1 8.34%
C#CCOc1nc(OCC#C)nc(OCC#C)n1 -14.6%
CC(C)(C)[C@@H]1C=C(C(=O)N2CCOCC2)O[C@H](OCc2ccc(CO)cc2)C1 0.65%
COc1ccccc1CNC(=O)COC(=O)Cc1c(F)cccc1Cl -4.41%
CC(C)C(=O)Nc1ccc(NC(=S)NC(=O)c2cc3ccccc3o2)cc1 -4.08%
COc1ccc(OC)c(NC(=S)N(CCc2c(C)[nH]c3ccc(C)cc23)Cc2cccs2)c1 3.79%
Cc1csc(NC(=O)c2cc(=O)[nH]c3ccc(S(=O)(=O)N4CCOCC4)cc23)n1 -22.8%
CSc1nc(C)cc(SCC(=O)N/N=C/c2ccccc2)n1 -5.92%
O=C(CSc1nc2ccccc2o1)N/N=C/c1ccccc1 17.4%
COc1ccc(/C=N/NC(=O)CSCC(=O)Nc2ccccc2)cc1 -7.59%
COc1ccc(/C=N/NC(=O)CC(=O)N/N=C/c2ccc(OC)cc2)cc1 14.7%
Cc1cc(C(=O)Nc2ccccc2N2CCOCC2)ccc1[N+](=O)[O-] 8.21%
